# Reference: ChEMBL document CHEMBL1961873, “Compounds: GSK PKIS; Assays: Nanosyn kinase panel” (2012)
# Tests used:
# [1] = target: T1, Inhibitor of nuclear factor kappa-B kinase subunit epsilon (Homo sapiens) (UniProt Q14164); conditions: at 1 µM;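 also: reported values are averaged percent inhibition figures against human IKKε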
# T1 sequence (whole entry): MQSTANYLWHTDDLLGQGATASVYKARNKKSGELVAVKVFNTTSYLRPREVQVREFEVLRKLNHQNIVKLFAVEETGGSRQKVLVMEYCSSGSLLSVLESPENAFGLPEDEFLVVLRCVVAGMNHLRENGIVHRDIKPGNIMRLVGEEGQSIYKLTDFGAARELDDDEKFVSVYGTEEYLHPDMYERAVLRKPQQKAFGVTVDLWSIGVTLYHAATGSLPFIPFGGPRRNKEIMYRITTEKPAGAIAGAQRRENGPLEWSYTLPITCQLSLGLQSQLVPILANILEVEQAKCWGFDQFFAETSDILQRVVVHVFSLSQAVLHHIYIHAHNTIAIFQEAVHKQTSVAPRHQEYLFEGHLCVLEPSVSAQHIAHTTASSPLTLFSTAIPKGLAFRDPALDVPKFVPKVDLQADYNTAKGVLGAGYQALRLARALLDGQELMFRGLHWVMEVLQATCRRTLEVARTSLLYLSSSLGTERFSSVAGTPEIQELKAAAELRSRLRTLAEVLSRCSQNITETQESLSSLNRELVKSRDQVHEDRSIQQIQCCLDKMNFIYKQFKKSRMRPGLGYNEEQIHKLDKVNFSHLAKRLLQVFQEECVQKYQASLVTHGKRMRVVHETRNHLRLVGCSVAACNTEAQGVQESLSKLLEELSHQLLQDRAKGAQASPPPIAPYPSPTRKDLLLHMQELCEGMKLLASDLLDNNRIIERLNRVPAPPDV
# [2] = target: T2, Serine/threonine-protein kinase Nek1 (Homo sapiens) (UniProt Q96PY6); conditions: at 0.1 µM
# T2 sequence (whole entry): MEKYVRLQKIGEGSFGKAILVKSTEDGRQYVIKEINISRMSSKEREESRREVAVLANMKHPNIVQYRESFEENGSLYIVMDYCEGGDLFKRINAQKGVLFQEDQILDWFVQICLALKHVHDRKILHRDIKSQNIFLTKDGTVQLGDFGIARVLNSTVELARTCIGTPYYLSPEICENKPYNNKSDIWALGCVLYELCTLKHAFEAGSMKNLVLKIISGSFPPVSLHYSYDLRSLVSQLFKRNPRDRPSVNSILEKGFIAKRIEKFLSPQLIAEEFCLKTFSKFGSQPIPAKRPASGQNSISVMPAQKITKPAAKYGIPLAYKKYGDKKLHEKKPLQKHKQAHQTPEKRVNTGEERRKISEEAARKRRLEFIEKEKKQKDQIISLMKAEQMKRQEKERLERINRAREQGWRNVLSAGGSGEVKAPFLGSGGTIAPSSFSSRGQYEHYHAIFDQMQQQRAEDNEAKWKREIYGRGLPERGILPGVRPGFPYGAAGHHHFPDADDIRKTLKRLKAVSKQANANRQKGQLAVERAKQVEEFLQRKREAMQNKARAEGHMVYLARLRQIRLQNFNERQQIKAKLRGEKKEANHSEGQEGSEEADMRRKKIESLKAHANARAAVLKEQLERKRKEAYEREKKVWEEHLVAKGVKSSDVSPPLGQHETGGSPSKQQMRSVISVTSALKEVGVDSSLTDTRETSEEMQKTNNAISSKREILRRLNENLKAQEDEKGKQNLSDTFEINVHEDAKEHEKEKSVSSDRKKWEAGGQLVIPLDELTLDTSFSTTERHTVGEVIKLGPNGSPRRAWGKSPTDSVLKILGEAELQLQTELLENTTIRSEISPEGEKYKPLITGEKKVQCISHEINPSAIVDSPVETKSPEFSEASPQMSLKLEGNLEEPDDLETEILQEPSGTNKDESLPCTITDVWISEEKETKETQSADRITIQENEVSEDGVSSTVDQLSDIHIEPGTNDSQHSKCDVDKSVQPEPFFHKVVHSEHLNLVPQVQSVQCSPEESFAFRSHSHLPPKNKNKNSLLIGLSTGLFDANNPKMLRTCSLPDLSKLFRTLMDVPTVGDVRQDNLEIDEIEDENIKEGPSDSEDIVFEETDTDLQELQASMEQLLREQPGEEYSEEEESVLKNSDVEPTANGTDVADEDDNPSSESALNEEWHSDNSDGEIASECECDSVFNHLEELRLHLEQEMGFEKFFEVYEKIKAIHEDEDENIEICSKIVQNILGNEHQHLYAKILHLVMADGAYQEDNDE
# [3] = target: T2, Serine/threonine-protein kinase Nek1 (Homo sapiens); conditions: at 1 µM
# [4] = target: T3, Serine/threonine-protein kinase Nek2 (Homo sapiens) (UniProt P51955); conditions: at 0.1 µM
# T3 sequence (whole entry): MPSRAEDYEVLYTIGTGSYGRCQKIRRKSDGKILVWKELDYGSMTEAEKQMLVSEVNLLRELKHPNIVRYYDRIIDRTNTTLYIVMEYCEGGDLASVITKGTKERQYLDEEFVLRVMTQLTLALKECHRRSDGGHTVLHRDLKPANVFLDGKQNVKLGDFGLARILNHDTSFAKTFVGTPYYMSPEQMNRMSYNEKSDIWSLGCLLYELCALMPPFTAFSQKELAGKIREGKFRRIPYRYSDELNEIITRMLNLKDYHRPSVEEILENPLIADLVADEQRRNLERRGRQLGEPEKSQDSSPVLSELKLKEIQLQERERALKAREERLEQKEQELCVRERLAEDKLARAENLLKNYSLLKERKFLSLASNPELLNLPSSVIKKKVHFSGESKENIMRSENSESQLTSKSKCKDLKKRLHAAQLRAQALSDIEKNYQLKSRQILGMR
# [5] = target: T3, Serine/threonine-protein kinase Nek2 (Homo sapiens); conditions: at 1 µM
# [6] = target: Serine/threonine-protein kinase Nek6 (Homo sapiens) (UniProt Q9HC98); conditions: at 0.1 µM
# [7] = target: Serine/threonine-protein kinase Nek6 (Homo sapiens) (UniProt Q9HC98); conditions: at 1 µM
# [8] = target: Serine/threonine-protein kinase Nek7 (Homo sapiens) (UniProt Q8TDX7); conditions: at 0.1 µM
# [9] = target: Serine/threonine-protein kinase Nek7 (Homo sapiens) (UniProt Q8TDX7); conditions: at 1 µM
# [10] = target: T4, Serine/threonine-protein kinase Nek9 (Homo sapiens) (UniProt Q8TD19); conditions: at 0.1 µM
# T4 sequence (whole entry): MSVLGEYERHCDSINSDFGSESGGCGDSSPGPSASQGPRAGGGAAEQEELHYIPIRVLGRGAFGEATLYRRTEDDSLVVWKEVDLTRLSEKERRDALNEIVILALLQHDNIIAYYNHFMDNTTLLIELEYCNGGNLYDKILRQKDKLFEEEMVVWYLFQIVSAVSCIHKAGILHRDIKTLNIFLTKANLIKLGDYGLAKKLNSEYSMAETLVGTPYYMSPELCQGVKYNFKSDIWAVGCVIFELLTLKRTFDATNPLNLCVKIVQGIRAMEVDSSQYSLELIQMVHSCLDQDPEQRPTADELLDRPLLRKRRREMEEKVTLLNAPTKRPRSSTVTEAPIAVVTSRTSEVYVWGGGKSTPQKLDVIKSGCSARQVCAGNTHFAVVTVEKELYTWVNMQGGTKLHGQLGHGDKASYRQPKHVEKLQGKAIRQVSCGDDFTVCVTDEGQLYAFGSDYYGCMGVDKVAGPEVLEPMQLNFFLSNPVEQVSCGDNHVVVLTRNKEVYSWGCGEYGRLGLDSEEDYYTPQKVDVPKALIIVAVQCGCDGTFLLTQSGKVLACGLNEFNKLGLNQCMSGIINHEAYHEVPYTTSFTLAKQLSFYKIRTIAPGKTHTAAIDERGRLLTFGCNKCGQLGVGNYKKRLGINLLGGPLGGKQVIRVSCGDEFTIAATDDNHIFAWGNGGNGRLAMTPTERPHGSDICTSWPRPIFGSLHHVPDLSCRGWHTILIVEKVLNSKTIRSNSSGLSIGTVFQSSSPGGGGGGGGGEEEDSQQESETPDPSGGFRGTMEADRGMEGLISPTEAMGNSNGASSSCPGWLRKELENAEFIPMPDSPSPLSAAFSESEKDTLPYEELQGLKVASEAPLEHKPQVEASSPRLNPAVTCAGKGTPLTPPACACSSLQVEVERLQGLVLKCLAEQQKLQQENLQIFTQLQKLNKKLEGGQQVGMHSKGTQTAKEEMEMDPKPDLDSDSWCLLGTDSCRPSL
# [11] = target: T4, Serine/threonine-protein kinase Nek9 (Homo sapiens); conditions: at 1 µM
# [12] = target: Serine/threonine-protein kinase PLK1 (Homo sapiens) (UniProt P53350); conditions: at 0.1 µM
# [13] = target: Serine/threonine-protein kinase PLK1 (Homo sapiens) (UniProt P53350); conditions: at 1 µM
# [14] = target: T5, Dual specificity protein kinase TTK (Homo sapiens) (UniProt P33981); conditions: at 0.1 µM
# T5 sequence (whole entry): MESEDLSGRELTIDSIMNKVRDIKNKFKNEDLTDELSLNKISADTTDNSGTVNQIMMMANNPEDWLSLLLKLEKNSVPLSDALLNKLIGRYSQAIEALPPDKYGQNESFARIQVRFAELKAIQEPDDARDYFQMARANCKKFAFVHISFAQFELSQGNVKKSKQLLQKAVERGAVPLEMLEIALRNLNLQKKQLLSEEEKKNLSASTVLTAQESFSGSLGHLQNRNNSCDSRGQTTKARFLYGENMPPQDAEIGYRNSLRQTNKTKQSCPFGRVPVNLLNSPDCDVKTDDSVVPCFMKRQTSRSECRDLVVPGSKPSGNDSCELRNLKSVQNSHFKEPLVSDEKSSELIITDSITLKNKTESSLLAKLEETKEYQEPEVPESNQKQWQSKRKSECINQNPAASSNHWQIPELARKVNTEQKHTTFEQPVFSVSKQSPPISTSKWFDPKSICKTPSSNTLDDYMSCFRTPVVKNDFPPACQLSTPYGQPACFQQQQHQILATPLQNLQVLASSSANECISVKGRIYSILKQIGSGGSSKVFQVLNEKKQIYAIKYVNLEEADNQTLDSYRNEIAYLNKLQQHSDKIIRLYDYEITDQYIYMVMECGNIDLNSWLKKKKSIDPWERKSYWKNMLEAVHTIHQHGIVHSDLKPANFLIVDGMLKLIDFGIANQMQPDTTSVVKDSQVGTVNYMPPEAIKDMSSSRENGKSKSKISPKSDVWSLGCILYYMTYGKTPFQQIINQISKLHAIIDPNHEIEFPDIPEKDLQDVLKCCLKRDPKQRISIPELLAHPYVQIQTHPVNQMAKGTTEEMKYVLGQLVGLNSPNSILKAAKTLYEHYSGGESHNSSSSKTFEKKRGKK
# [15] = tested on: T6, Receptor-type tyrosine-protein kinase FLT3 (Homo sapiens), P36888 [D835Y]; conditions: at 1 µM
# T6 sequence (whole entry): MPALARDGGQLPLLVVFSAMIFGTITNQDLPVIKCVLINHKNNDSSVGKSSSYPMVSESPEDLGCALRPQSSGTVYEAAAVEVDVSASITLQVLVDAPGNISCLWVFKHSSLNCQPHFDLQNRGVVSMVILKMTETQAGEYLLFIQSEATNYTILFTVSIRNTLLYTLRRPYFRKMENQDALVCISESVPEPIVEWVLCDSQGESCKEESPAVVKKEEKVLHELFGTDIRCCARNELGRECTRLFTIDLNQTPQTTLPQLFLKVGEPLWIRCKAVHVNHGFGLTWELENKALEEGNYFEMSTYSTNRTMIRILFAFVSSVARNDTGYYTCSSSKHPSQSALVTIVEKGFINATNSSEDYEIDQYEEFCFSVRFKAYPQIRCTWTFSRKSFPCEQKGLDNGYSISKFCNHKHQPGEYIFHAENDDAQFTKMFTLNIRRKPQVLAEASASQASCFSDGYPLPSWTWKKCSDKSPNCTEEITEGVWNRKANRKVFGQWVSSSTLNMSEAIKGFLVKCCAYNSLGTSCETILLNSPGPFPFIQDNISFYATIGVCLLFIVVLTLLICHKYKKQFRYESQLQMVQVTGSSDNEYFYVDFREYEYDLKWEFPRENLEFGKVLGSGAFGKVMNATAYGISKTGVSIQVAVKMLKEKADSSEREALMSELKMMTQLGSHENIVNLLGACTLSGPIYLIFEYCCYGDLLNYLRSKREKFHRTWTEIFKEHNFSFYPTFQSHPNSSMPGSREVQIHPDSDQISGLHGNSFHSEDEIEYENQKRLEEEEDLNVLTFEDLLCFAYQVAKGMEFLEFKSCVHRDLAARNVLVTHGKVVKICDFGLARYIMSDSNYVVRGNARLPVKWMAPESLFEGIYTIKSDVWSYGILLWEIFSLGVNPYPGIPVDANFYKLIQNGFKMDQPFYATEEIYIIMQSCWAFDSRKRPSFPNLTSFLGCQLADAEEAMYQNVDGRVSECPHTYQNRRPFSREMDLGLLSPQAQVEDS
# [16] = target: Vascular endothelial growth factor receptor 3 (Homo sapiens) (UniProt P35916); conditions: at 0.1 µM
# [17] = target: Vascular endothelial growth factor receptor 3 (Homo sapiens) (UniProt P35916); conditions: at 1 µM
# [18] = target: Macrophage colony-stimulating factor 1 receptor (Homo sapiens) (UniProt P07333); conditions: at 0.1 µM
# [19] = target: Macrophage colony-stimulating factor 1 receptor (Homo sapiens) (UniProt P07333); conditions: at 1 µM
# [20] = target: Tyrosine-protein kinase Fyn (Homo sapiens) (UniProt P06241); conditions: at 0.1 µM
# Tyrosine-protein kinase Fyn (Homo sapiens), sequence (P06241 2-537 limits assumed): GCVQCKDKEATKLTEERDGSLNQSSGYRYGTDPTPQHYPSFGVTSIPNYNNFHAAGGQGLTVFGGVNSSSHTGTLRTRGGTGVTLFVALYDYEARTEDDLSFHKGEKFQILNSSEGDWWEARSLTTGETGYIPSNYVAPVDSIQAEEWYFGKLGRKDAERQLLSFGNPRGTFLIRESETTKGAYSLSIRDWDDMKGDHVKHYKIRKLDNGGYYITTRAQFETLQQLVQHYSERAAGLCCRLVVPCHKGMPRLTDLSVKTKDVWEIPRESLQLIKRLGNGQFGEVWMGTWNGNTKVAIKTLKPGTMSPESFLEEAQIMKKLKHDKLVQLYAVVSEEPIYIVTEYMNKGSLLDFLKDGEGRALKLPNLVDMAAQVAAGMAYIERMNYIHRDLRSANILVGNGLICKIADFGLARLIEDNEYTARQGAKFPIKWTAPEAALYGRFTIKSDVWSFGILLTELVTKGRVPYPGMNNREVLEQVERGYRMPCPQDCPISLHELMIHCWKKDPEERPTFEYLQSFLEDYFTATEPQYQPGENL
# Vascular endothelial growth factor receptor 3 (Homo sapiens), sequence (P35916 whole entry): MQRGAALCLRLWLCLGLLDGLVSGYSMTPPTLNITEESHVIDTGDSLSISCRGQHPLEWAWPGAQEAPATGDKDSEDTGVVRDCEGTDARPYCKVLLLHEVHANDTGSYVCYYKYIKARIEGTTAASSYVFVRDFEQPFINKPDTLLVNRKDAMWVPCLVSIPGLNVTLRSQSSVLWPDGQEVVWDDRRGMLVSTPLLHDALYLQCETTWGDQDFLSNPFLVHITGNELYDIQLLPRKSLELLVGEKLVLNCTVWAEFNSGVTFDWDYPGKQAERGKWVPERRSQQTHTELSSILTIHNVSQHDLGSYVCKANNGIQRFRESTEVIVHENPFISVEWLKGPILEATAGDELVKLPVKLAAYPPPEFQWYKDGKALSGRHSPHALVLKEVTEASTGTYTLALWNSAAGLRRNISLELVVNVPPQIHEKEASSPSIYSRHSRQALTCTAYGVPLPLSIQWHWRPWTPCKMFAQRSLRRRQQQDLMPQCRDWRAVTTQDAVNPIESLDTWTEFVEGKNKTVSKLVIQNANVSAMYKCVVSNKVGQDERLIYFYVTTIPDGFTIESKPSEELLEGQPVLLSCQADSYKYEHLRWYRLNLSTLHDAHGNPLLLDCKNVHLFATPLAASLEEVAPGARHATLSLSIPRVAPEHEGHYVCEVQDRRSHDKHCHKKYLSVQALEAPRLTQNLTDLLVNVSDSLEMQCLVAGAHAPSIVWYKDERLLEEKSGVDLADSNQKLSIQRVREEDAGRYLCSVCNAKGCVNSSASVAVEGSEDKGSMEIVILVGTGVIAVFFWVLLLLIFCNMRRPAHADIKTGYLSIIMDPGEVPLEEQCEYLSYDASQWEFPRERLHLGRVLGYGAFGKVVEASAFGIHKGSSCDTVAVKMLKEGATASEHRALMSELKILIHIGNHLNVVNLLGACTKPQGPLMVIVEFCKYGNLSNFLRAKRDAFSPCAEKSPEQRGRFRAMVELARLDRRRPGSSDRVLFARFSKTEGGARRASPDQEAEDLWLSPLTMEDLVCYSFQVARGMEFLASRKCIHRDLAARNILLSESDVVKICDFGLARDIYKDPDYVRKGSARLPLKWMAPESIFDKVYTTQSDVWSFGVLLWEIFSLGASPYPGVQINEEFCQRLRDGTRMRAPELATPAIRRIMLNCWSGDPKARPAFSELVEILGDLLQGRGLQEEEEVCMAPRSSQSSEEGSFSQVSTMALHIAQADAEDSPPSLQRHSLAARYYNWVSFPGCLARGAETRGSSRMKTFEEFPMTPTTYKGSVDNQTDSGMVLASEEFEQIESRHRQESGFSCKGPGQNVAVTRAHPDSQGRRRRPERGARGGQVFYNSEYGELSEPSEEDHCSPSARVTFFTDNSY
# Serine/threonine-protein kinase PLK1 (Homo sapiens), sequence (P53350 whole entry): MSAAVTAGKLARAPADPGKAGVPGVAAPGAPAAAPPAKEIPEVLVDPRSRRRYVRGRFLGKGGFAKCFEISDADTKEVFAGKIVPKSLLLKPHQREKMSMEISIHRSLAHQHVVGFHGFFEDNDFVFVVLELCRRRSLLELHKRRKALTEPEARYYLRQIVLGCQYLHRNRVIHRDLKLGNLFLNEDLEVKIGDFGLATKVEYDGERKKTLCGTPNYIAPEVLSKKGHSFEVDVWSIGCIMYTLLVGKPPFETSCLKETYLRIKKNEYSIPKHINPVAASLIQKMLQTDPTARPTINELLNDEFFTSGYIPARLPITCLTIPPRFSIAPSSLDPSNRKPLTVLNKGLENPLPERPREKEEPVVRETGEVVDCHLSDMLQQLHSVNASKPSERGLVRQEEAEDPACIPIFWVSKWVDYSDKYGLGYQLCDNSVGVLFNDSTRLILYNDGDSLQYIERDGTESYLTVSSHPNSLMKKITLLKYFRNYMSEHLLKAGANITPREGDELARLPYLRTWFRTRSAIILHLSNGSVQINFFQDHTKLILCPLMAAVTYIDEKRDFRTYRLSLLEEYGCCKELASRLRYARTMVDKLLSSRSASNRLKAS
# Serine/threonine-protein kinase Nek7 (Homo sapiens), sequence (Q8TDX7 whole entry, looked up): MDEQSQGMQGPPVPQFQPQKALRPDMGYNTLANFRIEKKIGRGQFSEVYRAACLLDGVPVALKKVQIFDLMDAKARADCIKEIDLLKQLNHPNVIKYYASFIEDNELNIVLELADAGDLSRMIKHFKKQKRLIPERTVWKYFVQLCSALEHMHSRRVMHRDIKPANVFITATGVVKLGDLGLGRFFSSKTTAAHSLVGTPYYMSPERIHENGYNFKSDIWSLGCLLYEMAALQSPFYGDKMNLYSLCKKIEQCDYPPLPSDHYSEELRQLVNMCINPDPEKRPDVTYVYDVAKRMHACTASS
# Serine/threonine-protein kinase Nek6 (Homo sapiens), sequence (Q9HC98 whole entry): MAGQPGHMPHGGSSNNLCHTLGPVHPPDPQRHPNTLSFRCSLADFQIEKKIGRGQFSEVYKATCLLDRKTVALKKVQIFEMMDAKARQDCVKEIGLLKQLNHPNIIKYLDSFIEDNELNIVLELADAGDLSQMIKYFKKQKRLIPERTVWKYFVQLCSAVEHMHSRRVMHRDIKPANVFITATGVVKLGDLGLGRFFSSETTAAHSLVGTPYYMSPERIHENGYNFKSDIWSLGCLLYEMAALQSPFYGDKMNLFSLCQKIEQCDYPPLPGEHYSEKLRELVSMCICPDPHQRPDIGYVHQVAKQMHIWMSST
# Macrophage colony-stimulating factor 1 receptor (Homo sapiens), sequence (P07333 whole entry): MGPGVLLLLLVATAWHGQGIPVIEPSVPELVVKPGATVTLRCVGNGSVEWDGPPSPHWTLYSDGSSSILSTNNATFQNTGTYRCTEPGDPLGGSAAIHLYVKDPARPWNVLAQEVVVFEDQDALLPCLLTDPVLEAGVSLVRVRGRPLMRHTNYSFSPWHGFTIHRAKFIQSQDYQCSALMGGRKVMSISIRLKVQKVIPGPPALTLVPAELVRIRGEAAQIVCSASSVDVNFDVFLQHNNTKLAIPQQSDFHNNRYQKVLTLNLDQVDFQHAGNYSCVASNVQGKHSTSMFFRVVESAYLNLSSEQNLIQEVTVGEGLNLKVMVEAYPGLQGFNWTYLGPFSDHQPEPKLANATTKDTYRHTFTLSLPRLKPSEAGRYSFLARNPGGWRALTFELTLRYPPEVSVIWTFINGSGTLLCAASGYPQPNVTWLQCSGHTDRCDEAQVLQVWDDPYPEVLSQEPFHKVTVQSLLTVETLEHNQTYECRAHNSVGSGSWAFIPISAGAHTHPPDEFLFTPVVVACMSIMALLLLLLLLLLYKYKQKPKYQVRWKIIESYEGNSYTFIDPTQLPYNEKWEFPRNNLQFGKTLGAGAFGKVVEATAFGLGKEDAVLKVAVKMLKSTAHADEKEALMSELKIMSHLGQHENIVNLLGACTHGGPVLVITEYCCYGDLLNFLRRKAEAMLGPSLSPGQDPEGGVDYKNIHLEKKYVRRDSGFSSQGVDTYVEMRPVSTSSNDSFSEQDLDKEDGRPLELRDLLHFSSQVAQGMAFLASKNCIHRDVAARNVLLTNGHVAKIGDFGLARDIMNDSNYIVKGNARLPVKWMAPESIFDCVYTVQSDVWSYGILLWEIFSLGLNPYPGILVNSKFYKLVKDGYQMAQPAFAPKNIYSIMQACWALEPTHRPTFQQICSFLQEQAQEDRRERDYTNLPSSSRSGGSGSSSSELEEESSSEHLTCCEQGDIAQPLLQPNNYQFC
Compound,inhibition [1] [%],inhibition [2] [%],inhibition [3] [%],inhibition [4] [%],inhibition [5] [%],inhibition [6] [%],inhibition [7] [%],inhibition [8] [%],inhibition [9] [%],inhibition [10] [%],inhibition [11] [%],inhibition [12] [%],inhibition [13] [%],inhibition [14] [%],inhibition [15] [%],inhibition [16] [%],inhibition [17] [%],inhibition [18] [%],inhibition [19] [%],inhibition [20] [%]
N#Cc1cccc(Nc2nccc(-c3cnn4ncccc34)n2)c1,27.9,2.07,10.9,1.93,6.24,3.54,5.8,-4.91,4.18,7,15.6,3.24,9.23,11.2,53.4,5.06,22.3,34.4,79.4,6.76
O=C1Nc2ccccc2/C1=C/Nc1ccc2[nH]c(=O)[nH]c2c1,23.3,2.99,2.85,5.3,5.56,2.8,4.32,6.08,4.96,9.7,15.6,5.67,3.82,15.4,65.9,4.3,26.6,11.9,48.2,4.36
NS(=O)(=O)c1ccc(N/N=C2\C(=O)Nc3ccc(Cl)cc32)cc1,8.2,2.48,3.33,4.08,4.1,4.79,4.93,2.88,3.63,7.35,9.42,1.63,2.65,14,16.4,4.36,9.79,3.24,31.8,0.23
